For some assays here: Measured potencies and affinities stand elsewhere.

The record followed here is ChEMBL document CHEMBL3988442, “University of Dundee, Small-Polar-MMV Screening Library” (2021).

Common to all, as to set-up: scale not given: direction of the effect not stated beside the values
Experiment [1] has as its target Protein translocase subunit SecA (Escherichia coli (strain K12)) (UniProt P10408). The experiment in a line: Assay to Identify E. coli SecA ATPase Inhibitors. Format: functional. The settings on record: 30 µM.
Experiment [2] concerns the target T1, Ubiquitin-activating enzyme e1, putative (Leishmania donovani (strain BPK282A1)) (UniProt E9BSI1).
T1 sequence (whole entry): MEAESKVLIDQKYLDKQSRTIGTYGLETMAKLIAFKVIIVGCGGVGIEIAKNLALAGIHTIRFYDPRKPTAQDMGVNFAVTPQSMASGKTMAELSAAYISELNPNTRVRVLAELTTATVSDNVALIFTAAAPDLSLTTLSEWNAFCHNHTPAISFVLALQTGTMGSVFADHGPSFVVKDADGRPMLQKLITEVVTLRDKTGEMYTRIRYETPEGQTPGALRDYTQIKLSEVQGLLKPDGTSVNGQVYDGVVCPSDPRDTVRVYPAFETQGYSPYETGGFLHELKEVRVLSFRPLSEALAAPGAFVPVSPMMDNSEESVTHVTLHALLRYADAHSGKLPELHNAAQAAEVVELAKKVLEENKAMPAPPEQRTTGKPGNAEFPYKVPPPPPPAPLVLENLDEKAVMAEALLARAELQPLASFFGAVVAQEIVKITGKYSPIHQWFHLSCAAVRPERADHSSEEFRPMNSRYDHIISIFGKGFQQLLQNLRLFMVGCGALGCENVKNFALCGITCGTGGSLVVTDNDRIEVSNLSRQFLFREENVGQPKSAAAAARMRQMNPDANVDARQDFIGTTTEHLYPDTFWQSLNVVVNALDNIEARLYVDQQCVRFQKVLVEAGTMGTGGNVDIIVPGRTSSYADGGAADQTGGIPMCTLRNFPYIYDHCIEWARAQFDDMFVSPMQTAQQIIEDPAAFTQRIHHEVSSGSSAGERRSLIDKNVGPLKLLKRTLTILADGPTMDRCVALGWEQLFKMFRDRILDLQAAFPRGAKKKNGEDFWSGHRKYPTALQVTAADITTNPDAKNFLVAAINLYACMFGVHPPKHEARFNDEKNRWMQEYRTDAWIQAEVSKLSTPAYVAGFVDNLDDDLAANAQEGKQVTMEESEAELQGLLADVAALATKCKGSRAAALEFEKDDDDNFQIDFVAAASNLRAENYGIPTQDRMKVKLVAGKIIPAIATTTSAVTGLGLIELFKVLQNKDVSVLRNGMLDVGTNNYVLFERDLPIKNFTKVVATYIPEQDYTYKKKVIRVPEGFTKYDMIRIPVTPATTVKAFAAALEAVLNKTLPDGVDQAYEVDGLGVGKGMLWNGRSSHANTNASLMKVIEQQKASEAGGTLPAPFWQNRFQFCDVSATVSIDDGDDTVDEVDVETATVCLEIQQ
Nature of the experiment: Leishmania donovani Ubiquitin Activating Enzyme (LdE1). Type of experiment: functional. Particulars: 30 µM.

The target of experiment [3] is Sialic acid-binding Ig-like lectin 9 (Homo sapiens) (UniProt Q9Y336). The experiment in a line: Hs-Siglec9 ALPHAscreen SOP 20170721. Particulars: 10 µM. Background: Alpha assays give light when donor and acceptor beads are brought close together.
The test system of experiment [4] is Trypanosoma cruzi. The experiment in a line: Trypanosoma cruzi phosphomannomutase and mannose-1-phosphate guanylyltransferase assay. The settings on record: 10 µM. Format: functional.
For experiment [5], the target named is T2, Arginase-2, mitochondrial (Homo sapiens) (UniProt P78540).
T2 sequence (whole entry): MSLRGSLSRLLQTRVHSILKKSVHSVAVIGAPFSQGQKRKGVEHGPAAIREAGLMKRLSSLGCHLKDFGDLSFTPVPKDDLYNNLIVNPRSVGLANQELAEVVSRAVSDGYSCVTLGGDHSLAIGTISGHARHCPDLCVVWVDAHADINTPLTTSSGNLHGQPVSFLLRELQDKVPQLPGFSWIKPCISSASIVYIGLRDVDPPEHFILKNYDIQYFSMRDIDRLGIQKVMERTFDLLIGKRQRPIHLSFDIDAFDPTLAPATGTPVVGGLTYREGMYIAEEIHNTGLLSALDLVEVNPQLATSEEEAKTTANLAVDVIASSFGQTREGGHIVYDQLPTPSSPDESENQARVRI
Nature of the experiment: in vitro enzyme assay to detect the production of urea directly proportional to the activity of Arginase II. Also: in the data most compounds retested in dose-response had high values. Particulars: 33.3 µM. Type of experiment: functional.

Experiment [6] concerns the target T3, Proteasome subunit beta (Trypanosoma cruzi) (UniProt O96673).
T3 sequence (whole entry): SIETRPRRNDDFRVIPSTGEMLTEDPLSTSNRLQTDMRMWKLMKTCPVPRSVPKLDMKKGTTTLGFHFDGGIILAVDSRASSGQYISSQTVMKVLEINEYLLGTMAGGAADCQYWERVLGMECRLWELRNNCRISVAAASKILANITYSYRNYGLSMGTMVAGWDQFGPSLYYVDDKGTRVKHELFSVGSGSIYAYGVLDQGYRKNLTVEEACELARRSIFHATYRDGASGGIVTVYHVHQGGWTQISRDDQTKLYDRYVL
The experiment in a line: Trypanosoma cruzi proteasome chymotrypsin-like activity (TcProtChymo) assay. Also: in the data most compounds retested in dose-response had high values. Type of experiment: functional. The settings on record: 9.37 µM.

Experiment [7] is filed under the species Homo sapiens. Nature of the experiment: To identify inhibition of the IFN signalling (Jak-Stat) pathway via expression of an eGFP reporter gene under the control of an IFN-stimulated response element (ISRE) containing MxA promoter. Particulars: 30 µM. Format: functional. For orientation: A reporter such as luciferase makes a cellular process visible.
Experiment [8] deals with T4, Tyrosyl-tRNA synthetase, putative (Trypanosoma cruzi (strain CL Brener)) (UniProt Q4DSP6).
T4 sequence (whole entry): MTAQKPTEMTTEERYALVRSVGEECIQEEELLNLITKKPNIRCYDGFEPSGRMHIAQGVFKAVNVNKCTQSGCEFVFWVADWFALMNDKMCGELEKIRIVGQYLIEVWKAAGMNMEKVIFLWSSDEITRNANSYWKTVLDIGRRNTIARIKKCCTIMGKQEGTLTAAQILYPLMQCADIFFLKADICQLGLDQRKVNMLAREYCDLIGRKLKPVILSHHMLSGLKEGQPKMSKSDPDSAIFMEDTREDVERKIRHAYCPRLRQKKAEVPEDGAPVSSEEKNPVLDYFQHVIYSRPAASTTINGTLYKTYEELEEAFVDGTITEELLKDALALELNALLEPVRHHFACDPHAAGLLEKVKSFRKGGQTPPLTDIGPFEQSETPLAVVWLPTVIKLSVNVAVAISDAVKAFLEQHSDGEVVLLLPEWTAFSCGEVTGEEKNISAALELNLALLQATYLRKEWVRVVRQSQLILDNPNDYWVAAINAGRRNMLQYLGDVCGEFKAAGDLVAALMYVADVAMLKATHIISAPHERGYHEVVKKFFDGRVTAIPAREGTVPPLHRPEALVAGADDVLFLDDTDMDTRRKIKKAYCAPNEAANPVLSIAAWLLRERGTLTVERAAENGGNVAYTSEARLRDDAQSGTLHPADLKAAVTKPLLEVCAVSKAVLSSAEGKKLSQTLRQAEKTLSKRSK
The experiment in a line: Trypanosoma cruzi tyrosyl tRNA synthetase (TcYRS) _High Tyrosine SOP. Also: in the data most compounds retested in dose-response had high values. Type of experiment: functional. The settings on record: 30 µM.

The target in experiment [9] is T4, Tyrosyl-tRNA synthetase, putative (Trypanosoma cruzi (strain CL Brener)). The experiment in a line: Trypanosoma cruzi tyrosyl tRNA synthetase (TcYRS) SOP. Particulars: 30 µM. Format: functional.
For experiment [10], the target named is Chromo domain-containing protein 1 (Saccharomyces cerevisiae (strain ATCC 204508 / S288c) (Baker's yeast)) (UniProt P32657). The experiment in a line: ScCHD-1 Enzyme Inhibition Assay. Also: in the data most compounds retested in dose-response had high values. Type of experiment: functional. The settings on record: 30 µM.
Chain of Chromo domain-containing protein 1 (Saccharomyces cerevisiae (strain ATCC 204508 / S288c) (Baker's yeast)) (P32657 whole entry, the tested form may be a part): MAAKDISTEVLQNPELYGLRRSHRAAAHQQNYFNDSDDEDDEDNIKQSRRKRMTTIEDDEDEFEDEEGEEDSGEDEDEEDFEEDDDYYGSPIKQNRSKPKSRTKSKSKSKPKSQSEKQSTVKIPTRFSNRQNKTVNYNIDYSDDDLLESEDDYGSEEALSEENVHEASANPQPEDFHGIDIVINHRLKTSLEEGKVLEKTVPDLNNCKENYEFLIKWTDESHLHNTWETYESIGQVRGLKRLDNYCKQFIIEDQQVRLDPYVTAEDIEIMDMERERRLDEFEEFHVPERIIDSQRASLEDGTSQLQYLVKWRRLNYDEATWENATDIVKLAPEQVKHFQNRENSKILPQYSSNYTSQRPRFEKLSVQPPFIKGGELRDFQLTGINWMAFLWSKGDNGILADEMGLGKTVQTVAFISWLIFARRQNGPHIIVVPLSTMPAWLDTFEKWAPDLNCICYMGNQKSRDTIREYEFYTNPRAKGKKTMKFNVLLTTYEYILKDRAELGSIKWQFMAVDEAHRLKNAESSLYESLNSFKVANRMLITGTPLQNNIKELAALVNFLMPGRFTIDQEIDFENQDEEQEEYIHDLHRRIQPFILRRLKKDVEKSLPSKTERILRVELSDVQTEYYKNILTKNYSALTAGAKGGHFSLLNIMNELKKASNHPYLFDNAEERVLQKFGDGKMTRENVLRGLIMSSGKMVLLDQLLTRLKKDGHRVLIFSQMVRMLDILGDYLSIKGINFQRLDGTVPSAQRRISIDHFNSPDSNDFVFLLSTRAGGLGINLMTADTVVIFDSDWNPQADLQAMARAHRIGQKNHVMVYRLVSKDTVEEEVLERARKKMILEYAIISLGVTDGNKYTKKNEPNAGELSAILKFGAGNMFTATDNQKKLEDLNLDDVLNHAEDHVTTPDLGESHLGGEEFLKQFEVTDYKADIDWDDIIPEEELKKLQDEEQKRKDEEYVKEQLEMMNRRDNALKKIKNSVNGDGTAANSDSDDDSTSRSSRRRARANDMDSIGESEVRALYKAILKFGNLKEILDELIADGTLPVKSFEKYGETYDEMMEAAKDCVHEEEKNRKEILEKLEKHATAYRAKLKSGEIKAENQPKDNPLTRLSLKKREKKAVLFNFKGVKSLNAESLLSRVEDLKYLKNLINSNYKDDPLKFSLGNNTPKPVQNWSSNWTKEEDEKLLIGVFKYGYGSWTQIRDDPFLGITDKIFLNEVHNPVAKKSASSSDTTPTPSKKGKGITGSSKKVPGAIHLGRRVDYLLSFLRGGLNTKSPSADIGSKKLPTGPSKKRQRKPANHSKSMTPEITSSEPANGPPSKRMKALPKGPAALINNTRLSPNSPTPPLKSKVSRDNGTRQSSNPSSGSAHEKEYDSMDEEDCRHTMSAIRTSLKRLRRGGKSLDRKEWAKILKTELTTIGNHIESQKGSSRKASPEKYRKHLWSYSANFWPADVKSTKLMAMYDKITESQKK

Chain of Sialic acid-binding Ig-like lectin 9 (Homo sapiens) (Q9Y336 whole entry): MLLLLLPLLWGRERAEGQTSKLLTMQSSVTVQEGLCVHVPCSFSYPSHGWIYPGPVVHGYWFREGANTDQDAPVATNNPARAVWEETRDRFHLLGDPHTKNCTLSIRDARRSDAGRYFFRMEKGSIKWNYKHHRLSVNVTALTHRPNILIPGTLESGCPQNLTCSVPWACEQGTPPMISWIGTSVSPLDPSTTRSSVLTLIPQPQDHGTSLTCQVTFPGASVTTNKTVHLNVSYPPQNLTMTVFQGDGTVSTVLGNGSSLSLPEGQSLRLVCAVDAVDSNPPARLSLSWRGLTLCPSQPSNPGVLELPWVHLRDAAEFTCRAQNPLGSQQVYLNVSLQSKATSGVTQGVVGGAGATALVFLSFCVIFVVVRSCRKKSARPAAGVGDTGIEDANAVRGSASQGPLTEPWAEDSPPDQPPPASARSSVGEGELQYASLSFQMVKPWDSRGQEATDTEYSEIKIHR
Chain of Protein translocase subunit SecA (Escherichia coli (strain K12)) (P10408 whole entry): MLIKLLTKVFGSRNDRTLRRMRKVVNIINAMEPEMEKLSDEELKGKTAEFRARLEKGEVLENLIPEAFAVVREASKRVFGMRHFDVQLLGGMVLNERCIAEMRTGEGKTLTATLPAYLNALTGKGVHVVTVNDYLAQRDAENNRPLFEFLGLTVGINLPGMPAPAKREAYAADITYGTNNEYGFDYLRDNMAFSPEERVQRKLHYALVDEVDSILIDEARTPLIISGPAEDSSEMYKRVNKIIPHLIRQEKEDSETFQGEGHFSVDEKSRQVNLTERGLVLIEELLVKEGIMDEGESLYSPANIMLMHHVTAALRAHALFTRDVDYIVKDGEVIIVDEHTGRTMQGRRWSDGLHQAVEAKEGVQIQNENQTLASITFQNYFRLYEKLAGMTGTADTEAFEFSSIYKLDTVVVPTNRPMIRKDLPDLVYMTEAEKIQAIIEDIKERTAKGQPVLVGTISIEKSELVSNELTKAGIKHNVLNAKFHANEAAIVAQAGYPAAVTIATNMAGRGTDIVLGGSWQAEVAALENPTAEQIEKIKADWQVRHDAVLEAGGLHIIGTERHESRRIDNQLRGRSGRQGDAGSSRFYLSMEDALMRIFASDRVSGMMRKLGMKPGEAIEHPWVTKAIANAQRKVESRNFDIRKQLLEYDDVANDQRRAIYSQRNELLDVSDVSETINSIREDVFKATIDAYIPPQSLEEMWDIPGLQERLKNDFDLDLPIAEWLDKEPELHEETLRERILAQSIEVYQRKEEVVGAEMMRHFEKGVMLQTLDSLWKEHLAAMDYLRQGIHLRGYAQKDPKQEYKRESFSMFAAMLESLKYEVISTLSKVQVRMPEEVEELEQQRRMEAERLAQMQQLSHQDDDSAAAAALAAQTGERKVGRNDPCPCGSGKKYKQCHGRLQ

`Cc1cc(C)n(CC2CN(Cc3nc(-c4ccco4)no3)CCO2)n1` (stereo not given): the Percent Effect in experiment [1] is -4.45%; in experiment [2] it was 23.4%; in experiment [3] it was 7.28%; in [4], 5.78%; in [5], 1.43%; in experiment [6], 8.25%. In addition, the Percent Effect in experiment [7] was 12.5%; in experiment [8], 5.88%; in [9], 23.5%; in [10] it was -11.8%.

As for `COc1ccc(CN2CCC3(CC(Nc4ccncn4)C3)C2)c(OC)c1` (stereo not given), the Percent Effect in experiment [1] is -3.35%; in [2] it was 9.33%; in experiment [3], 5.58%; in experiment [4], -2.76%; in experiment [5], -3.54%; in [6] it was 8.21%. The Percent Effect in experiment [7] was 5.35%; in experiment [8], 5.29%; in experiment [9], 7.5%; in experiment [10], -20.7%.

For the compound `CCn1cc2c(n1)C(COC)CN(C(=O)COc1ccccc1C)C2` (stereo not given), the Percent Effect in experiment [1] is -5.08%; in experiment [2] it was -3.9%; in experiment [3] it was 1.02%; in experiment [4], -5.16%; in experiment [5], -13.4%; in [6] it was 11%. Moreover, the Percent Effect in experiment [7] was found to be 4.86%; in experiment [8], 2.63%; in experiment [9], 5.13%; in [10], 2.06%.

On to `COc1cccc(OC)c1C(=O)N1CCN(c2ccccc2F)CC1`, for which the Percent Effect was 0.59% in experiment [1]; 12% in experiment [2]; 0.141% in experiment [3]; -4.34% in experiment [4]; -6.2% in [5]; 12.2% in experiment [6]. Also, the Percent Effect is 46.4% in [7], 0% in experiment [8], -5% in experiment [9] and -24.9% in [10].

For `CC(Cn1cccn1)NC(=O)NCc1ccccn1` (stereo not given), the Percent Effect in [1] was -2.65%; in experiment [2], 8%; in [3], -5.88%; in [4], -5.22%; in experiment [5] it was 1.33%; in experiment [6] it was 7.04%. For the same compound, the Percent Effect in experiment [7] is 13.9%; in experiment [8], 1.58%; in [9], 10.3%; in [10] it was -11%.

Regarding `COc1ccc(CC(=O)N2CCc3nnc(N(C)C)cc3C2)cc1F`, the Percent Effect in experiment [1] is -3.64%; in [2] it was 12.8%; in [3], -2.71%; in experiment [4], -1.97%; in experiment [5] it was 1.23%; in experiment [6], 17.7%. In addition, the Percent Effect in experiment [7] was 20.5%; in experiment [8], 5.26%; in [9], 6.02%; in experiment [10] it was -0.877%.

For `Cc1cccc(N2CCN(C(=O)Nc3cnn(CC(N)=O)c3)CC2)c1`, the Percent Effect in experiment [1] was 0.381%; in experiment [2], 20.5%; in [3], -9.92%; in experiment [4], 5.73%; in experiment [5] it was 6.56%; in experiment [6], 1.28%. The Percent Effect was -6.7% in experiment [7], 4.31% in [8], 25.3% in experiment [9] and -4.54% in [10].

In the case of `CNC(=O)c1cc(S(=O)(=O)C(C)C)cs1`, the Percent Effect in experiment [1] amounted to 0.159%; in [2], 19.5%; in experiment [3] it was 28.2%; in experiment [4], 3.75%; in experiment [5], 3.2%; in experiment [6], 13.7%. Moreover, the Percent Effect in experiment [7] is -6.32%; in experiment [8], 6.76%; in experiment [9], 20%; in experiment [10], -10.6%.

As to `COc1ccc(F)cc1C(C)NC(=O)Cn1ccc(=O)n(C)c1=O` (stereo not given), the Percent Effect in [1] came out at 2.28%; in experiment [2] it was 13%; in experiment [3], 2.06%; in experiment [4], 2.05%; in [5], 5.94%; in experiment [6], 9.82%. The Percent Effect in experiment [7] is -0.632%; in experiment [8], 9.8%; in experiment [9], 21.2%; in experiment [10] it was -4.5%.

As for `CNC(=O)[C@@H]1C[C@H]2CN(Cc3nccs3)C[C@H]2N1C`, the Percent Effect in experiment [1] was 0.644%; in experiment [2], 27.3%; in experiment [3] it was -2.68%; in experiment [4] it was 0.75%; in experiment [5] it was 2.28%; in experiment [6], 19.7%. In addition, the Percent Effect is 11.3% in experiment [7], 12.6% in experiment [8], 22.5% in experiment [9] and -5.35% in experiment [10].

With `Cn1cc(CN2CCC3(CC2)CC(c2ccncc2)C(=O)N3)cn1` (stereo not given), the Percent Effect in experiment [1] is -3%; in experiment [2], 6.49%; in experiment [3] it was -3.92%; in experiment [4], -5.36%; in experiment [5], 2.02%; in [6] it was 16.7%. Besides, the Percent Effect was -2.28% in [7], 3.68% in [8], 10.3% in experiment [9] and -1.42% in experiment [10].
